Experimental data taken from PubChem BioAssay (NCI).
“And” between values parts separate entries of the source, which are not always exact repeats. Equal entries are not always repeated. This is part of a sample that, as a whole, favours compounds with a hit. Of some 83,000 tested, about 20% had one in any assay.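 Plates (96-well) were seeded with cells, treated with compound at one concentration, and incubated for 48 hours before percent growth was determined.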 A number with no mark means an inactive call. The source made the active and inactive calls. How the source made its calls: active means growth percent below 10; inactive means the rest.

system: MDA-MB-468 breast; assay: NCI-60 one-dose screen, 48 h (100 = growth as untreated, 0 = no growth, -100 = all killed); settings: 10 µM unless noted

| Compound | growth |
| --- | --- |
| CN(C)C(=S)SCN1C(=O)c2ccc([N+](=O)[O-])cc2S1(=O)=O | 88.4% |
| O=C1C=Cc2ccccc2/C1=C/c1[nH]c(=O)[nH]c1O | 41.5% |
| C=CC[N+]1(CC)CCN=C1CCCCCCCCCCCCCCCCC (stereo not given) | -82.6% (active) |
| O=C(Nc1ccncc1)C(=O)c1cn(S(=O)(=O)c2cc(Cl)cc(Cl)c2)c2ccccc12 | 41.6% |
| Nc1cc(C(=O)O)cc(C(=O)O)c1 | 112% |
| COc1cc(C(=O)NC(=S)NCc2ccncc2)cc(OC)c1OC | 94.2% |
| CC1(C)CC(OCCCC[P+](c2ccccc2)(c2ccccc2)c2ccccc2)CC(C)(C)N1O | -44.2% (active) |
| COc1ccc(NC(=O)c2cccc(-c3cc(=O)c4c(O)c(OC)c(OC)cc4o3)c2)cc1 | 84.3% |
| COC(=O)c1nc(=S)[nH]c(C(=O)OC)c1C(=O)c1ccc(Cl)c(Cl)c1 | 105% |
| O=C(Nc1cccc([N+](=O)[O-])c1)NN1CCCCCC1 | 88.7% |
| COc1cccc(/C=C(/C)c2ccc3cccc(OC)c3[o+]2)c1O | 95.9% |
| CCCCOCCOCCOCc1cc2c(cc1Br)OCO2 | 102% |
| C=CCCCC(=O)CCC(=O)OCC1O[C@@H](O[C@@H]2C(O)[C@@H](OC(C)=O)C(C)O[C@H]2O[C@H](CC=C)CCCCC)C(O)[C@@H](OC(=O)/C(C)=C/C)[C@@H]1OC(=O)/C=C/c1ccccc1 (stereo not given in full) | -23.6% (active) |
| O=C(O)COc1ccc2c(=O)c3sc4c(=O)c5ccccc5c(=O)c4c3c(=O)c2c1 | 26.4% |
| COc1cc(NC(=O)c2cccc(-c3cc(=O)c4c(OC)c(OC)c(OC)cc4o3)c2)cc(OC)c1OC | 47.4% |
| Clc1ccc2c(NCCNc3nc(N4CCCCC4)nc4ccccc34)ccnc2c1 | -31.7% (active) |
| COc1ccc(N)c(-c2cc3c(c4c2[nH]c2ccc(OC)cc24)CCCC3)c1 | 94.5% |
| O=c1oc2ccc(Br)cc2c(=O)n1-c1ccc(I)cc1F | -0.692% (active) |
| O=C(O)CNC(=O)CN1C(=O)c2ccccc2C1=O | 106% |
| CCN(Cc1ccccc1)c1ccc(SC#N)cc1 | 72.3% |

| Compound | growth |
| --- | --- |
| CC/C=C(\C)C(CCC)(CN=O)C(=O)OCC (stereo not given) | 113% |
| COc1cc(OC)c(C(=O)/C=C/c2ccc(C(F)(F)F)cc2)c(OC)c1 | 46.3% |
| CCOC(=O)c1c(Nc2ccccc2)nn2c(-c3ccc(Cl)cc3)ccnc12 | 65.1% |
| O=C(CSc1nc2c(n1Nc1ccccc1)-c1ccccc1SC2)Nc1nc(-c2ccc(Cl)cc2)cs1 | 59.1% |
| N#CCc1ccc([N+](=O)[O-])cc1 | 96.8% |
| O=C(NCc1ccco1)C1CN(c2ccc(Cl)cc2)N(c2ccc(Cl)cc2)C1=O (stereo not given) | 42.4% |
| CN1CCN(Cc2ccc(NC(=O)c3ccc(C#Cc4c(N)ncc5ccc(F)cc45)cc3)cc2C(F)(F)F)CC1 | -73.6% (active) |
| CC(C)C[C@@H](NC(=O)[C@@H](Cc1ccccc1)NC(=O)c1cnccn1)B1Oc2ccc(C[C@H](NC(=O)[C@H](Cc3ccc4c(c3)OB([C@@H](CC(C)C)NC(=O)[C@@H](Cc3ccccc3)NC(=O)c3cnccn3)O4)NC(=O)[C@@H](N)CC3CCC4OB([C@@H](CC(C)C)NC(=O)[C@@H](CC5CCCCC5)NC(=O)C5CNCCN5)OC4C3)C(=O)NCCCC[C@@H]3NC(=O)[C@@H](Cc4ccccc4)NC(=O)[C@H](CC(=O)O)NC(=O)CNC(=O)[C@H](CCCNC(=N)N)NC3=O)cc2O1 (stereo not given in full) | -41.5% (active) |
| Clc1ccc(C(Cn2ccnc2)OCc2ccsc2Cl)c(Cl)c1 (stereo not given) | 9.75% (active) |
| C=CCNc1nc(NN2C(=O)c3cccc4cccc(c34)C2=O)nc(-n2cnc3ccccc32)n1 | 80.5% |
| O=[N+]([O-])c1cccc(-c2nc3sccn3c2-c2ccnc(NCCNS(=O)(=O)c3ccc(C(F)(F)F)cc3)n2)c1 | 28.3% |
| O=c1ccc(N=Nc2ccc([N+](=O)[O-])cc2)ccc1O | -15.7% (active) |
| CCOC(=O)COc1ccc2c(c1)O/C(=C\c1ccc(O)cc1)C2=O | 91.9% |
| COc1ccc([C@H]2C(=O)N(c3cc(OC)c(OC)c(OC)c3)[C@@H]2c2ccc(OC)c(O)c2)cc1 | -2.22% (active) |
| Nc1nc(N)c2nc(CNc3ccc(C(=O)NC(CCC(=O)O)C(=O)O)cc3)cnc2n1 (stereo not given) | 13.1% and 12% |
| COCCn1cc(-c2nc(-c3cn(CCOC)c4ncccc34)cs2)c2cc(F)ccc21 | -10.9% (active) |
| C[C@@H]1NC(=O)[C@H](Cc2ccccc2)N(Cc2cccnc2)C1=O | 108% |
| O=C(Nc1ccc2c(c1)OCO2)C(=O)c1c[nH]c2cc(F)ccc12 | 74.5% |
| CC12CCC(/C(=C/NNc3ccc([N+](=O)[O-])cc3[N+](=O)[O-])C1=O)C2(C)C (stereo not given) | 45% |
| COc1ccc(C(=O)/C=C/c2ccc(C)cc2)cc1OC | 47.6% |
